Measurements reported in PubChem BioAssay.
Activity calls are given as the source filed them.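 How the source made its calls, unless noted: active means visual image review flags a hit and inhibition of aggregation exceeds 20%; inconclusive means visual hit but inhibition at or below 20%; inactive means no hit on visual image review.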 Where a SMILES comes first, the peptide text is derived from it. The star is where a group is joined. Boc = CC(C)(C)OC(=O)*

Experiments:
[1] = inhibitors of TNFa-induced NFkB p65 translocation, primary screen, imaging, HUVEC, MLSMR starter and 10KST1 sets (AID 438;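 active means inhibition above 20% together with a positive visual image hit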;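 further: compound added about 3h40 before a 20 min TNFalpha stimulation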;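 on inhibition: signal is the nuclear over cytoplasmic p65 intensity ratio per well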); conditions: HUVEC TNFa-induced p65 nuclear translocation; cell count: measured here: nuclei count (cytotoxicity indicator), at 2.08 µM; inhibition: at 2 µM, stronger effect = higher value, 0% TNFa-plus-vehicle, 100% no-TNFa wells
[2] = inhibitors of mutant huntingtin aggregation, primary screen, imaging, exon1htt(103Q)mCFP cells, high-content imaging (AID 483); conditions: exon1htt(103Q)mCFP cell line, aggregate imaging, at 2 µM; inhibition of aggregation: stronger effect = higher value; nuclei count: measured here: cell count, toxicity;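 further: compound exposure lasted 3 days before fixation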;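 on nuclei count: percent of the per-plate median nuclei count of sample wells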
[3] = inhibitors of E-selectin induction by TNFa, primary screen, imaging, HUVEC, immunofluorescence, MLSMR starter and 10KST1 sets (AID 487;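 active means visually confirmed hit in the image check and inhibition above 20%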;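 on inhibition: signal is fraction of cell area covered by stained E-selectin grains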;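 on nuclei count: 100% = median nuclei count of all wells on the same plate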); conditions: HUVEC TNFalpha-induced E-selectin immunofluorescence imaging, at 2 µM; inhibition: stronger effect = higher value; nuclei count: measured here: cell number, toxicity
[4] = target: Voltage-gated potassium channel subunit beta-2 (Rattus norvegicus) (UniProt P62483); test: KvBeta enzyme negative modulators, primary screen, biochemical, NADPH fluorescence (AID 622;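 active means fluorescence slope higher than the sample average by over 3 SD, cut at about -0.22 in these data, passing the limit was not always enough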;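 further: slope of raw intensity against log time taken from 70 to 1610 s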); conditions: recombinant KvBeta, 4-cyanobenzaldehyde reduction, at 10 µM, stronger effect = higher value
Voltage-gated potassium channel subunit beta-2 (Rattus norvegicus), sequence (P62483 whole entry, looked up): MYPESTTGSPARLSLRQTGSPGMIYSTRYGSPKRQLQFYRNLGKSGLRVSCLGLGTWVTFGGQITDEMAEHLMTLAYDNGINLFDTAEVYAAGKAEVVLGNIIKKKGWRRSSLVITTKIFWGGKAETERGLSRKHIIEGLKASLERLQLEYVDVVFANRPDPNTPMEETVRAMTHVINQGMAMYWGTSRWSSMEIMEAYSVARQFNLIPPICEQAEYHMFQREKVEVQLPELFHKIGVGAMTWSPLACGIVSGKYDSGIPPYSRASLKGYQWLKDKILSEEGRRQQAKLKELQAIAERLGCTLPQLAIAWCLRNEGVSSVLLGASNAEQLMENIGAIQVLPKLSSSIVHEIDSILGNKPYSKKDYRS

[5] = target: Voltage-gated potassium channel subunit beta-2 (Rattus norvegicus) (UniProt P62483); test: KvBeta positive modulators, primary screen, biochemical, NADPH fluorescence (AID 623;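 active means NADPH fluorescence slope more negative than the mean of all samples by about 3 SD, 99.7% confidence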;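 further: fluorescence intensity change per second fitted from 20 to 320 s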); conditions: Recombinant KvBeta, NADPH fluorescence decrease slope, 10 min; at 10 µM; stronger effect = lower value
[6] = target: Alpha-2C adrenergic receptor (Homo sapiens) (UniProt P18825); test: modulators of alpha2C/GIRK thallium flux, primary screen, cell-based, HEK293 alpha2C/GIRK1/2 (AID 624;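 active means fluorescence slope after compound addition differing from the mean of all screened samples at 99.7% confidence, in either direction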;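 further: slope of fluorescence ratio to pre-addition baseline per second over 15 to 24 s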); conditions: thallium flux BTC fluorescence, at 10 µM, actives lie on both sides
Alpha-2C adrenergic receptor (Homo sapiens), sequence (P18825 whole entry, looked up): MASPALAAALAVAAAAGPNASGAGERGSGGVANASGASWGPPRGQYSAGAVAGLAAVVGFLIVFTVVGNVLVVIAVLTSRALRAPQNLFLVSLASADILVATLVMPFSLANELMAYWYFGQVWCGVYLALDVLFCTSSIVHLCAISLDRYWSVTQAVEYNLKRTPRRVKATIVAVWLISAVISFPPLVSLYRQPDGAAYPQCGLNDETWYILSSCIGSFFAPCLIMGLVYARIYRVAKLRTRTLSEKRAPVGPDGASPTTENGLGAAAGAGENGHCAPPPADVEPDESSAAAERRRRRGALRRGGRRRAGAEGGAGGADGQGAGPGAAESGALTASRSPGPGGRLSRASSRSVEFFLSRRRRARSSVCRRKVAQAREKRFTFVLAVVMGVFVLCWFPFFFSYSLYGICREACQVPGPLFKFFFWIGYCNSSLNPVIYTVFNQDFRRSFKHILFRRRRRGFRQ

[7] = inhibitors of Sendai virus-induced IRF3 signaling, primary screen, TLR/RLR signaling modifier project, cell-based, Sendai virus stimulus, luciferase, 10K MLSCN set (AID 602276;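 active means inhibition at or above 50% at 10 µM; inactive means inhibition below 50%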;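 further: firefly luciferase from ISG56 promoter only with Renilla not read in this screen; 0% = Sendai virus plus DMSO and 100% = medium plus DMSO without virus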); conditions: HEK293 RL24 IRF3 luciferase reporter, at 10 µM, stronger effect = higher value
[8] = inhibitors of poly I:C-induced TLR3 signaling, primary screen, cell-based, poly I:C stimulus, luciferase, 10K MLSCN set (AID 602277;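 active means inhibition of the reporter signal at or above 50%; inactive means inhibition below 50%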); conditions: HEK293-TLR3 RL24 IRF3 luciferase reporter, at 10 µM, stronger effect = higher value

Compound	cell count [1]	inhibition [1]	inhibition of aggregation [2]	nuclei count [2] [%]	inhibition [3]	nuclei count [3] [%]	fluorescence slope [4]	NADPH fluorescence slope [5]	slope [6]	inhibition [7]	inhibition [8]
CCOC(=O)N1CCC(NC(=O)c2cnn3ccccc23)CC1	761	7.4% (inactive)	-3.3% (inactive)	88.5	-67% (inactive)	113	-0.589 (inactive)	4.8e-07 (inactive)	0.0078 (inactive)	-3.54% (inactive)	9.82% (inactive)
CC(C)(C)NC(=O)C(c1ccco1)N(C(=O)Cn1nnc(-c2ccc(F)cc2)n1)c1ccccc1F (stereo not drawn)	562	1.2% (inactive)	14.8% (inactive)	96.5	-96.2% (inactive)	127	-0.56 (inactive)	-6.1e-05 (inactive)	0.00563 (inactive)	10.9% (inactive)	39.7% (inactive)
Cc1ccc(OCCN2CCN(C(=O)CCC(=O)Nc3nnc(C)s3)CC2)cc1	349	-4.3% (inactive)	-14.8% (inactive)	100	-18.9% (inactive)	100	-0.318 (inactive)	-6.3e-05 (inactive)	0.00527 (inactive)	9.9% (inactive)	19.2% (inactive)
COc1c(S(=O)(=O)n2nc(C)cc2C)ccc(Cl)c1Cl	536	11.4% (inactive)	-8.9% (inactive)	120	-25.3% (inactive)	68.4	-0.434 (inactive)	-7.2e-05 (inactive)	0.0052 (inactive)	-8.21% (inactive)	15.5% (inactive)
COc1cccc(N2CCN(CC(=O)Nc3nnc(-c4ccccc4)s3)CC2)c1	417	0.2% (inactive)	2.3% (inactive)	105	-120% (inactive)	118	-0.472 (inactive)	8.2e-07 (inactive)	0.00594 (inactive)	16% (inactive)	22% (inactive)
O=C(c1ccccc1Cl)N1CCc2ccccc2C1	645	-4.9% (inactive)	17.3% (inactive)	97.3	-68.8% (inactive)	112	-0.478 (inactive)	-0.000194 (inactive)	0.00482 (inactive)	-6.82% (inactive)	-17% (inactive)
CCOC(=O)C1CCCN(CC(=O)NC2CC2)C1 (stereo not drawn)	446	1.1% (inactive)	-11.4% (inactive)	98.9	-23.9% (inactive)	101	-0.318 (inactive)	-7.1e-05 (inactive)	0.00531 (inactive)	13.3% (inactive)	15.3% (inactive)
COC(=O)c1cc(OC)c(OC)cc1NC(=O)CCC1CCCC1	452	3.7% (inactive)	14.1% (inactive)	104	-78.6% (inactive)	101	-0.637 (inactive)	-1e-05 (inactive)	0.00682 (inactive)	12.6% (inactive)	22.5% (inactive)
O=C(Cn1c(-c2cncs2)nc2ccccc21)NC1CCCC1	700	-12.4% (inactive)	0% (inactive)	114	-9.6% (inactive)	109	-0.31 (inactive)	-4.5e-05 (inactive)	0.00471 (inactive)	0.467% (inactive)	16.2% (inactive)
Cc1ccc(S(=O)(=O)C2(C(=O)Nc3nccs3)CC2)cc1	584	6.5% (inactive)	0% (inactive)	95.6	-69.3% (inactive)	103	-0.586 (inactive)	-2.1e-05 (inactive)	0.00637 (inactive)	13% (inactive)	32.7% (inactive)
O=C(CN(C(=O)CCNC(=O)c1ccco1)c1ccccc1)NC1CCCC1	311	-7.8% (inactive)	27.1% (inactive)	93.4	-61.7% (inactive)	113	-0.542 (inactive)	2.6e-05 (inactive)	0.00484 (inactive)	-10.7% (inactive)	-6.31% (inactive)
Cc1ccc(N(CC(=O)NCC2CCCO2)S(C)(=O)=O)cc1Cl (stereo not drawn)	478	-4.5% (inactive)	0.2% (inactive)	114	-59.9% (inactive)	121	-0.292 (inactive)	-1.4e-05 (inactive)	0.00598 (inactive)	23.8% (inactive)	12.4% (inactive)
CCOC(=O)c1cc2cc(F)ccc2nc1C	646	4.9% (inactive)	13.9% (inactive)	106	-7% (inactive)	118	-0.612 (inactive)	-2.7e-05 (inactive)	0.00327 (inactive)	-17.9% (inactive)	-45.1% (inactive)
COc1ccc(CNC(=O)c2nnn(Cc3ccc(OC)cc3)c2N)cc1	649	2.8% (inactive)	-8.9% (inactive)	84.9	-6.7% (inactive)	92.2	-0.624 (inactive)	-2.4e-05 (inactive)	0.00639 (inactive)	12.2% (inactive)	22.1% (inactive)
Cc1ccc(-c2cc(C(F)(F)F)n3nc(C(=O)N4CCCC4)cc3n2)cc1	336	5.5% (inactive)	13.3% (inactive)	107	-148% (inactive)	127	-0.512 (inactive)	-1.4e-05 (inactive)	0.00691 (inactive)	-0.996% (inactive)	-25.5% (inactive)
CC(=O)Nc1nc(=S)ss1	568	-7.2% (inactive)	1.3% (inactive)	60.9	-28.4% (inactive)	120	-0.486 (inactive)	-2.6e-05 (inactive)	0.00751 (inactive)	10.3% (inactive)	14.9% (inactive)
Cc1ccc(-n2c3c(cc(C(=O)NCCCN4CCOCC4)c2=O)C(=O)CC(C)(C)C3)cc1	349	-0.6% (inactive)	-1.3% (inactive)	57	-65.9% (inactive)	117	-0.58 (inactive)	9.1e-06 (inactive)	0.00654 (inactive)	-1.07% (inactive)	36.9% (inactive)
O=C(Nc1nc(-c2ccncc2)cs1)C1COc2ccccc2O1 (stereo not drawn)	646	-4.9% (inactive)	-3.1% (inactive)	118	-28.4% (inactive)	119	-0.608 (inactive)	-3.7e-05 (inactive)	0.00702 (inactive)	-5.76% (inactive)	-29.4% (inactive)
CC(C)CC(NC(=O)OC(C)(C)C)C(=O)NC(C(=O)N1CCCC1C(N)=O)C(C)C (stereo not drawn) (Boc-Leu-Val-Pro-NH2; configuration not given here)	662	8.7% (inactive)	-4% (inactive)	100	62.5% (inactive)	89.1	-0.485 (inactive)	-2.7e-05 (inactive)	0.00542 (inactive)	4.38% (inactive)	20.6% (inactive)
COC(=O)c1ccc(NC(=O)C2CC(=O)N(c3cc(C)ccc3C)C2)cc1 (stereo not drawn)	504	6.6% (inactive)	8.1% (inactive)	92.6	-29.9% (inactive)	95.1	-0.587 (inactive)	-9.6e-06 (inactive)	0.00549 (inactive)	-15.3% (inactive)	-26.3% (inactive)
CS(=O)(=O)N(Cc1nc2sc3c(c2c(=O)[nH]1)CCCC3)C1CCCCC1	352	0.8% (inactive)	-9.4% (inactive)	106	-6.2% (inactive)	110	-0.612 (inactive)	-4.9e-05 (inactive)	0.00352 (inactive)	4.56% (inactive)	14.4% (inactive)
CCOC(=O)N1CCN(C(=O)CSc2nnc(COc3ccccc3)o2)CC1	596	4.7% (inactive)	-3.5% (inactive)	105	-3.6% (inactive)	112	-0.565 (inactive)	1.8e-05 (inactive)	0.00595 (inactive)	-13.9% (inactive)	10.1% (inactive)
c1ccc2c(c1)nc(NCCN1CCOCC1)c1nncn12	508	3.2% (inactive)	25.2% (inactive)	85.4	-51.1% (inactive)	99.2	-0.587 (inactive)	-4e-05 (inactive)	0.00643 (inactive)	12.4% (inactive)	37.9% (inactive)
CCOC(=O)C1CCCN(c2c(Nc3ccc(C)c(C)c3)c(=O)c2=O)C1 (stereo not drawn)	613	9% (inactive)	2.3% (inactive)	104	-103% (inactive)	131	-0.539 (inactive)	6.2e-06 (inactive)	0.00607 (inactive)	-6.09% (inactive)	32.9% (inactive)
COCCOC(=O)c1[nH]c2c(c1C)C(=O)CC(c1ccc(N(C)C)cc1)C2 (stereo not drawn)	342	-4.6% (inactive)	-19% (inactive)	105	21.3% (inactive)	83.3	-0.534 (inactive)	1.4e-05 (inactive)	0.00456 (inactive)	-15.6% (inactive)	-26.9% (inactive)
O=C(O)c1ccc2c3c(ncnc13)-c1ccccc1C2=O	336	-10.1% (inactive)	-50.8% (inactive)	9.6	-34.1% (inactive)	93	-0.155 (inactive)	-4.9e-06 (inactive)	0.0028 (inactive)	18.4% (inactive)	26.7% (inactive)
COc1ccc(C(=O)Nc2ccc(C)cn2)c(OC)c1	283	14.7% (inactive)	-14.1% (inactive)	79	-3.2% (inactive)	101	-0.469 (inactive)	-3.9e-05 (inactive)	0.00731 (inactive)	-3.57% (inactive)	53.3% (active)
Cc1nnc(SCC(=O)Nc2ccc(Br)cn2)[nH]c1=O	359	-8.5% (inactive)	18.1% (inactive)	117	-43.2% (inactive)	114	-0.426 (inactive)	-1.1e-05 (inactive)	0.00432 (inactive)	15.8% (inactive)	5.27% (inactive)
